# Test results: ChEMBL document CHEMBL2218924, “A broad activity screen in support of a chemogenomic map for kinase signalling research and drug discovery” (Biochem J, 2013)
# Assays:
# [1] = target: Death-associated protein kinase 2 (Homo sapiens) (UniProt Q9UIK4); conditions: at 1 µM
# [2] = target: Death-associated protein kinase 2 (Homo sapiens) (UniProt Q9UIK4); conditions: at 10 µM
# [3] = target: T1, Discoidin domain-containing receptor 2 (Homo sapiens) (UniProt Q16832); conditions: at 1 µM
# T1 sequence (whole entry): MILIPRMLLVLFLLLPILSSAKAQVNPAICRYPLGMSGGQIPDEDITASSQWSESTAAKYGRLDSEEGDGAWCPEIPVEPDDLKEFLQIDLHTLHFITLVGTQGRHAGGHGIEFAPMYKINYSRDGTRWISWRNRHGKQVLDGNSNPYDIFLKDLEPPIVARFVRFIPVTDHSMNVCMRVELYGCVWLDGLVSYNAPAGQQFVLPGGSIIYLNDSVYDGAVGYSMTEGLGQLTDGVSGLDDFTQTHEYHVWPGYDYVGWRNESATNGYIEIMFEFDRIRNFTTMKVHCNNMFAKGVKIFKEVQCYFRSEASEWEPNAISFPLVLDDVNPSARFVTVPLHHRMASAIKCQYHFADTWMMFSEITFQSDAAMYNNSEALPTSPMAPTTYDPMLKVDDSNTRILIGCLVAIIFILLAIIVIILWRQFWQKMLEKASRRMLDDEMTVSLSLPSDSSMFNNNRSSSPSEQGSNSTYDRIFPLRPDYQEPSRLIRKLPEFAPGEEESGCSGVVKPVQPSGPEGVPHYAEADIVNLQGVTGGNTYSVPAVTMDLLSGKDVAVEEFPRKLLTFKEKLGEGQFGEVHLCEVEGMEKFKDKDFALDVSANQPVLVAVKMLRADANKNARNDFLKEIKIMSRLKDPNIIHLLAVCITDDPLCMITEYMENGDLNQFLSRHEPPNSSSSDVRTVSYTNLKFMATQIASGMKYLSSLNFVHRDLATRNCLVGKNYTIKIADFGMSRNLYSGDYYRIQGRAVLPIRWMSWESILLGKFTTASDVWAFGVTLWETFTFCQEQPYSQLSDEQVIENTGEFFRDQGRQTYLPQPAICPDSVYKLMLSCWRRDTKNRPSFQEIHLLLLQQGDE
# [4] = target: T1, Discoidin domain-containing receptor 2 (Homo sapiens); conditions: at 10 µM
# [5] = target: T2, Serine/threonine-protein kinase 17A (Homo sapiens) (UniProt Q9UEE5); conditions: at 1 µM
# T2 sequence (whole entry): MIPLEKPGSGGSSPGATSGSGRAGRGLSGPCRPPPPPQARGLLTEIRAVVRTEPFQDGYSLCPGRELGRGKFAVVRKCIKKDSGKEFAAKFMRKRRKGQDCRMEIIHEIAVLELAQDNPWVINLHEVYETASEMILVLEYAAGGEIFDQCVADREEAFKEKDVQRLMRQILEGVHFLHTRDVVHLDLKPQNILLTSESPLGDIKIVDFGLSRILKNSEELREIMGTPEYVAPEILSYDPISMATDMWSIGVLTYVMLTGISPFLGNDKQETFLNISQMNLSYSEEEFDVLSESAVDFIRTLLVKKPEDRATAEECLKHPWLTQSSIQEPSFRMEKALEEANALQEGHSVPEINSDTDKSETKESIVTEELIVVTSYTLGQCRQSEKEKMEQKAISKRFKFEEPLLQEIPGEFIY
# [6] = target: T2, Serine/threonine-protein kinase 17A (Homo sapiens); conditions: at 10 µM
# [7] = target: T3, Dual specificity tyrosine-phosphorylation-regulated kinase 2 (Homo sapiens) (UniProt Q92630); conditions: at 1 µM
# T3 sequence (whole entry): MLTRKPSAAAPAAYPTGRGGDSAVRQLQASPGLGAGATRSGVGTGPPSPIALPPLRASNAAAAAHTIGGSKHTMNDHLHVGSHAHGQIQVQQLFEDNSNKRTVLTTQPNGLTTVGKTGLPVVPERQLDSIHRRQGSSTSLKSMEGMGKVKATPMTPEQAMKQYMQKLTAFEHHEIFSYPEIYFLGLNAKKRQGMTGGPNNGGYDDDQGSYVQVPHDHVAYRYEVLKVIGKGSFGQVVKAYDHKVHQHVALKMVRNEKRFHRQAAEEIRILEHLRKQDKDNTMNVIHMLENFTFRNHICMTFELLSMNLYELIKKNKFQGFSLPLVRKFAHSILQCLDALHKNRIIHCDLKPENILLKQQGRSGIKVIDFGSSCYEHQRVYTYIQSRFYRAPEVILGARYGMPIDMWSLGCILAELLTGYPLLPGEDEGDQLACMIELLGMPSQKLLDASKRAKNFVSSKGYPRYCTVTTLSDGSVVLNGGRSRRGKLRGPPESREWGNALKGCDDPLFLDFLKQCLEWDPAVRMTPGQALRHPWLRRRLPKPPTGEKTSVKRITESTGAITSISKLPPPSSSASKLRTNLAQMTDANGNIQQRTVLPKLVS
# [8] = target: T3, Dual specificity tyrosine-phosphorylation-regulated kinase 2 (Homo sapiens); conditions: at 10 µM
# [9] = target: T4, Ephrin type-A receptor 1 (Homo sapiens) (UniProt P21709); conditions: at 1 µM
# T4 sequence (whole entry): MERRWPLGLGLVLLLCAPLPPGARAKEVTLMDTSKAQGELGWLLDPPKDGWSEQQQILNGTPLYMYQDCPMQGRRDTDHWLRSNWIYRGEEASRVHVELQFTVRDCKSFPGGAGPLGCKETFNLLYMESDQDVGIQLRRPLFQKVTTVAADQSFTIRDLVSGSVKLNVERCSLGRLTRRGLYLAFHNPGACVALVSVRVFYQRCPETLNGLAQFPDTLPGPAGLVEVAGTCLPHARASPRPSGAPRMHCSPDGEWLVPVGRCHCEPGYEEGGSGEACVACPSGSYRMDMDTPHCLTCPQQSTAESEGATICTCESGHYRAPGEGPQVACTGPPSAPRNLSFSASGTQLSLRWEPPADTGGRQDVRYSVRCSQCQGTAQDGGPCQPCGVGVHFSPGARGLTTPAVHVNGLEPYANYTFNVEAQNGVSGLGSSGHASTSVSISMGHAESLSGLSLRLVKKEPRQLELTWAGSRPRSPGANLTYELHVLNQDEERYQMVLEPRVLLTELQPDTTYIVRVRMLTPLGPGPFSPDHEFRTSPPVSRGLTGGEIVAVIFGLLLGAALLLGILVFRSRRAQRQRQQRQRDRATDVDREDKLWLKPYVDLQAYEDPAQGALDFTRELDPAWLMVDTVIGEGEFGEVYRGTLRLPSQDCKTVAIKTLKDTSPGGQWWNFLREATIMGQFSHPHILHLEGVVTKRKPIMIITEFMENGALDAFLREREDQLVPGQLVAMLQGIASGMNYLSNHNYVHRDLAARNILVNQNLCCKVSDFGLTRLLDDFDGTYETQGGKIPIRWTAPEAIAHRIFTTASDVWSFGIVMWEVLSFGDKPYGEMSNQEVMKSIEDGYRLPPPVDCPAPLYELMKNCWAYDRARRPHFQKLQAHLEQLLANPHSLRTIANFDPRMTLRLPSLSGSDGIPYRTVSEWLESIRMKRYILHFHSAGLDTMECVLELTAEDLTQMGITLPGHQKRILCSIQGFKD
# [10] = target: T4, Ephrin type-A receptor 1 (Homo sapiens); conditions: at 10 µM
# [11] = target: Ephrin type-A receptor 2 (Homo sapiens) (UniProt P29317); conditions: at 1 µM
# [12] = target: Ephrin type-A receptor 2 (Homo sapiens) (UniProt P29317); conditions: at 10 µM
# [13] = target: T5, Ephrin type-A receptor 3 (Homo sapiens) (UniProt P29320); conditions: at 1 µM
# T5 sequence (whole entry): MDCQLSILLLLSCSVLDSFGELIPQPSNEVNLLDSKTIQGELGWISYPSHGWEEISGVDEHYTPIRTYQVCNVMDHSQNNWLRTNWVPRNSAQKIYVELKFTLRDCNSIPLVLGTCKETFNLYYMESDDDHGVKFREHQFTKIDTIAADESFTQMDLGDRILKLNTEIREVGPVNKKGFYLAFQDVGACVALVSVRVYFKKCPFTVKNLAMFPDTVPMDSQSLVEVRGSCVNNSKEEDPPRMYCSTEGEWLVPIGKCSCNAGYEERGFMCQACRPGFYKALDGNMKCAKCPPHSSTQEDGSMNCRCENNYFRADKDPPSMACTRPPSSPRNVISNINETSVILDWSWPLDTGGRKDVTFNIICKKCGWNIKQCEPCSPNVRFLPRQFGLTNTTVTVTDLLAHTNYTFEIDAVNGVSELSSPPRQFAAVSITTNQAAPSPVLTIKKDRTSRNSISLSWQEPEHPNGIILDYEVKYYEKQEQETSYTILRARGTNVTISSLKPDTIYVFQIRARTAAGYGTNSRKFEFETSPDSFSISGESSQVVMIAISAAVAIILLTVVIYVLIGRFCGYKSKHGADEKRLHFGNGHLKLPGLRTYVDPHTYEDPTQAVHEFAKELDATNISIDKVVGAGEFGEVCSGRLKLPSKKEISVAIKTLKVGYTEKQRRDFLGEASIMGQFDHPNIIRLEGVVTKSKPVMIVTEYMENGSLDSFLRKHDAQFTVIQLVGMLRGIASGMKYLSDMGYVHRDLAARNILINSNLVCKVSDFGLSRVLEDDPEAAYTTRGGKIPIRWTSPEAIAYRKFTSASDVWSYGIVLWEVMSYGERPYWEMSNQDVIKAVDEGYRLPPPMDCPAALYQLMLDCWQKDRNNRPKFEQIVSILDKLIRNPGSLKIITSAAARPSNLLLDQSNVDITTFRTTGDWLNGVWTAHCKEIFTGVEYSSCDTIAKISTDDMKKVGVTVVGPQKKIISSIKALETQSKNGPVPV
# [14] = target: T6, Serine/threonine-protein kinase DCLK2 (Homo sapiens) (UniProt Q8N568); conditions: at 1 µM
# T6 sequence (whole entry): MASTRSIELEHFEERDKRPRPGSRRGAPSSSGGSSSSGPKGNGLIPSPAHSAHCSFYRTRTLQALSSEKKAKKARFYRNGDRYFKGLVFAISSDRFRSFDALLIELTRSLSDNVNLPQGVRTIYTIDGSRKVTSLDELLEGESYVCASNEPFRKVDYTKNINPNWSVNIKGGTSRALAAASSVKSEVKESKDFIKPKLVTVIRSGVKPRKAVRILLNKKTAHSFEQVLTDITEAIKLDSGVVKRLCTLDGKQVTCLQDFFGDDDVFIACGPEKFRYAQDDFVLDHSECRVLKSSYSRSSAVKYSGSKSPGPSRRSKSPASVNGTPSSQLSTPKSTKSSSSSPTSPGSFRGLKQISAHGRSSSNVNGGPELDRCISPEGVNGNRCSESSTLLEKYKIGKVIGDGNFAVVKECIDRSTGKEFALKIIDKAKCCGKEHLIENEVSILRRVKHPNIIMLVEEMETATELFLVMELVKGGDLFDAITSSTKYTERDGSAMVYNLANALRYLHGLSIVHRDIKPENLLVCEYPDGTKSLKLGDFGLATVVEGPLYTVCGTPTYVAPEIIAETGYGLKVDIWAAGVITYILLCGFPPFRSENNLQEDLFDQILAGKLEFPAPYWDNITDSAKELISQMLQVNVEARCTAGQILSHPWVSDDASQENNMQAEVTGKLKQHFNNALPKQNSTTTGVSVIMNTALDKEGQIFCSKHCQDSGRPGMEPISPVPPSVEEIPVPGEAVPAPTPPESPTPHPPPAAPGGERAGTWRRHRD
# [15] = target: T6, Serine/threonine-protein kinase DCLK2 (Homo sapiens); conditions: at 10 µM
# [16] = target: T7, Myotonin-protein kinase (Homo sapiens) (UniProt Q09013); conditions: at 10 µM
# T7 sequence (whole entry): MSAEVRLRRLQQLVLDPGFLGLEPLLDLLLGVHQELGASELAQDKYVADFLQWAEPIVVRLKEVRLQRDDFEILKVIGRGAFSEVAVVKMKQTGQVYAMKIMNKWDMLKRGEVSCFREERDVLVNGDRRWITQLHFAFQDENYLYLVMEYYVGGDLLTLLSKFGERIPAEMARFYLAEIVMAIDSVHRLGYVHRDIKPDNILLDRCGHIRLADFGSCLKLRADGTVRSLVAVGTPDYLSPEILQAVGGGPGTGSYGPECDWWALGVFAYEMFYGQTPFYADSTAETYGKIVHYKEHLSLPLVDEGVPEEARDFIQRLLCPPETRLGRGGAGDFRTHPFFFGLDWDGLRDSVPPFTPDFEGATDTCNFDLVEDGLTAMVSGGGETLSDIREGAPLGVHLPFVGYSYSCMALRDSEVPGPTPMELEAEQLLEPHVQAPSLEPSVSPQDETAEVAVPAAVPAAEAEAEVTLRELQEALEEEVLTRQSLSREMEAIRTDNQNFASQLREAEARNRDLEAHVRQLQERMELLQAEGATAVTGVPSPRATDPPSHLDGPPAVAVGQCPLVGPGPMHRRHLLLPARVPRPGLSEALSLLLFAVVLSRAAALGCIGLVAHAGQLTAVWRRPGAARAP
# [17] = target: T7, Myotonin-protein kinase (Homo sapiens); conditions: at 1 µM
# Chain of Ephrin type-A receptor 2 (Homo sapiens) (P29317 whole entry): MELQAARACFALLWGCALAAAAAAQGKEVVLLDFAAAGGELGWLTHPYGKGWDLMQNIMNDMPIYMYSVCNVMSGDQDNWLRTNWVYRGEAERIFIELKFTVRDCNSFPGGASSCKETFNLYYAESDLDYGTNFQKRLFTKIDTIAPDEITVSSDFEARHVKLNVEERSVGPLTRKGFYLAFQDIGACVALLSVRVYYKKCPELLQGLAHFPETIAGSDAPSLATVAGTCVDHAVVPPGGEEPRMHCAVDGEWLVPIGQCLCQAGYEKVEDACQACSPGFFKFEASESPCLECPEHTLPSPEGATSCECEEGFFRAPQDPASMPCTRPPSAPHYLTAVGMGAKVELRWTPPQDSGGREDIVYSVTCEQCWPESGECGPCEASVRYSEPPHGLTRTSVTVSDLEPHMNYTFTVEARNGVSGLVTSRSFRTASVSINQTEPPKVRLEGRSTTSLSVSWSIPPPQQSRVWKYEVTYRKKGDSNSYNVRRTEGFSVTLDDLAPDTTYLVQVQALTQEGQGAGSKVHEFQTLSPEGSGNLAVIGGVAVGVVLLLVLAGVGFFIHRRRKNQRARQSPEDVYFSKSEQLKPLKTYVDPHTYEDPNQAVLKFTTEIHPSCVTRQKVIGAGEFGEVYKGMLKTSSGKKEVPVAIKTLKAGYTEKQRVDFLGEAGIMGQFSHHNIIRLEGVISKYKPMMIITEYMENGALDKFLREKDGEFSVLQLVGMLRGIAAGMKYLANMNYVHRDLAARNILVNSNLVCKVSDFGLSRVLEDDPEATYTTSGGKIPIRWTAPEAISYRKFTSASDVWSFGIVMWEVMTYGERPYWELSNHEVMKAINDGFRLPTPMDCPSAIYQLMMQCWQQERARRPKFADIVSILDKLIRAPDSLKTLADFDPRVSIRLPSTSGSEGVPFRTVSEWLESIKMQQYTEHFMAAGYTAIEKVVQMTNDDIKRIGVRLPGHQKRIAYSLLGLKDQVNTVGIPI
# Chain of Death-associated protein kinase 2 (Homo sapiens) (Q9UIK4 whole entry, looked up, the tested form may be a part): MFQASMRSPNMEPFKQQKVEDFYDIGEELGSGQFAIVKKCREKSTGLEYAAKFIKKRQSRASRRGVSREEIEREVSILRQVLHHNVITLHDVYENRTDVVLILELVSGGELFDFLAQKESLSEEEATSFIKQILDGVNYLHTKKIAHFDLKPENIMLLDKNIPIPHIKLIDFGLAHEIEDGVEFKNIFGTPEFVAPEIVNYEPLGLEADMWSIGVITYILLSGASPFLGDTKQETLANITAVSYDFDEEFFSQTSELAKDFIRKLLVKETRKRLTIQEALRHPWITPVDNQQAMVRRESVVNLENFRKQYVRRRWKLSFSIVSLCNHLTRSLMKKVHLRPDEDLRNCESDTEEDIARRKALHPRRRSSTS
smiles,measurement,setting,value
CCCCc1c(-c2ccc(O)cc2)[nH]c2nccnc12,residual activity,[1],89%
same,residual activity,[2],96%
same,residual activity,[3],71%
same,residual activity,[4],36%
same,residual activity,[5],77%
same,residual activity,[6],44%
same,residual activity,[7],85%
same,residual activity,[8],34%
same,residual activity,[9],29%
same,residual activity,[10],47%
same,residual activity,[11],82%
same,residual activity,[12],60%
same,residual activity,[13],72%
NC(=O)c1cccc(-c2cc(Nc3ccc(OC(F)(F)F)cc3)ncn2)c1,residual activity,[6],145%
same,residual activity,[8],91%
same,residual activity,[10],96%
Nc1ncnc2[nH]nc(Nc3ccc(F)cc3)c12,residual activity,[1],99%
same,residual activity,[2],100%
same,residual activity,[14],107%
same,residual activity,[15],96%
same,residual activity,[3],95%
same,residual activity,[4],92%
same,residual activity,[5],45%
same,residual activity,[6],16%
same,residual activity,[7],79%
same,residual activity,[8],30%
same,residual activity,[9],43%
same,residual activity,[12],50%
Cc1cc(C)c(/C=C2\C(=O)Nc3ccccc32)[nH]1,residual activity,[5],26%
same,residual activity,[6],3%
same,residual activity,[10],103%
same,residual activity,[13],101%
O=C(Nc1ccc(Cl)cc1)c1ccccc1NCc1ccncc1,residual activity,[2],119%
same,residual activity,[14],74%
same,residual activity,[4],36%
same,residual activity,[5],99%
same,residual activity,[6],99%
N#C/C(=C1/Nc2ccccc2S1)c1ccnc(NCCc2cccnc2)n1,residual activity,[16],78%
same,residual activity,[5],60%
same,residual activity,[6],37%
same,residual activity,[7],19%
same,residual activity,[8],2%
COc1ccc(CNC(=O)Nc2ncc([N+](=O)[O-])s2)cc1,residual activity,[1],102%
same,residual activity,[2],104%
same,residual activity,[17],100%
same,residual activity,[16],80%
